# A selection: hits, their analogues and other compounds. The true share with any hit is near 2.4%.
# POLH inh: DNA polymerase eta (human) inhibition; Potency, µM (doses to about 114 µM), hits mostly inhibitors; actives 1.2% (n = 390,000); recombinant Pol eta, fluorescent DNA replication assay; Q9Y253
#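 Pol eta at 10 nM preincubated with compounds 15 min at room temperature; reaction started with fluorescent substrate (50 nM final) and read kinetically at 0 and 10 min.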
# Pol iota inh: DNA polymerase iota (human) inhibition; Q9UNA4; Pol iota fluorescent replication assay, 10 min; Potency, µM (top dose mostly 115 µM), usual class: inhibitors; actives 1% (n = 390,000)
# Target sequence (Q9UNA4 whole entry, looked up): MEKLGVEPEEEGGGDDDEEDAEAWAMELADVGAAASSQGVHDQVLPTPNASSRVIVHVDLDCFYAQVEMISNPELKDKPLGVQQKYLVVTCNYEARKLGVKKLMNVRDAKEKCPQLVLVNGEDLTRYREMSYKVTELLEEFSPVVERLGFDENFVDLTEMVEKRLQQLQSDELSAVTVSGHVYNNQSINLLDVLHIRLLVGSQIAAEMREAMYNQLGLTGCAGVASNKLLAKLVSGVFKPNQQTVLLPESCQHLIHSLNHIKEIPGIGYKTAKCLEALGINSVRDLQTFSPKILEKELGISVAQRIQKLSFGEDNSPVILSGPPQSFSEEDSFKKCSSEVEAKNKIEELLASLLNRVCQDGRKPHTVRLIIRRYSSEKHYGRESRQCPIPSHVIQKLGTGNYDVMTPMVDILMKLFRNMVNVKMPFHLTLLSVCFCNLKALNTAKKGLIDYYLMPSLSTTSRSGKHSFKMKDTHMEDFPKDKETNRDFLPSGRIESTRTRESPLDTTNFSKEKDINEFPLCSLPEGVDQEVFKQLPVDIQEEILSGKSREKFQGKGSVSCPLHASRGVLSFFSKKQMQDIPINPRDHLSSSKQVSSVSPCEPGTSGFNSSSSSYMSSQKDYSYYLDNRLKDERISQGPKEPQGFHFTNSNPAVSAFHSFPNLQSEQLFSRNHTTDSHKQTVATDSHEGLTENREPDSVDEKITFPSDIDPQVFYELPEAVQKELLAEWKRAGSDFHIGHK
#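 Pol iota at 10 nM preincubated 15 min with compounds at room temperature; reaction started with fluorescent substrate, 50 nM final. Fluorescence read kinetically at 0 and 10 min; buffer-only wells as negative control.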
# FEN1 inh: inhibitors of human flap endonuclease 1; P39748; Recombinant FEN1 flap cleavage, fluorescence, 15 min; Potency, µM (titrated, usually from 114 µM), actives largely listed as inhibitors; actives 0.35% (n = 390,000); AID 588795; note: nearly all actives have a fitted effect of over 65% in size
#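 Recombinant FEN1 (10 nM) was preincubated with pin-transferred compounds for 15 min at room temperature, then flap DNA substrate (50 nM final) was added. Plates were read at 0 and 15 min, and normalized concentration–response data were fitted to a four-parameter Hill equation.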
# Pol kappa inh: blocks human DNA polymerase kappa activity; Q9UBT6; purified Pol kappa, fluorescent DNA synthesis assay, 10 min; Potency, µM (titrated, usually from 107 µM), hits mostly inhibitors; actives 0.53% (n = 400,000); AID 588579
#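 Kinetic fluorescence screen: compound preincubated 15 min RT with 10 nM enzyme; 50 nM substrate (final) initiates; reads at 0/10 min.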
# POLB inh: inhibitors of human DNA polymerase beta | AID 485314 | actives 1.3% (n = 340,000) | Potency, µM (highest dose often 114 µM), actives largely listed as inhibitors | P06746 | Pol beta primer extension/strand displacement, fluorescence kinetic
#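 Homogeneous kinetic assay of primer extension and strand displacement by 10 nM Pol beta, preincubated 15 min at room temperature with compound before 50 nM substrate (final) was added. Read at 0 and 10 min; four-parameter Hill fit.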
# TDP1 block: TDP1 (human) enzyme inhibition; Q9NUW8; recombinant TDP1, AlphaScreen DNA substrate cleavage; Potency, µM (series often up to 130 µM), usual class: inhibitors; actives 0.28% (n = 350,000); AID 485290; note: nearly all actives have a fitted effect of over 40% in size
#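 E. coli-derived human Tdp1, 1 nM final. Cpd preinc 15 min RT; substrate 15 nM final, 5 min RT; AS bead mix 10 ug/ml final, 10 min RT. Signal loss = tyrosine-FITC cleavage. No-enzyme wells = max signal.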
# Hits are given with their value; 0 = inactive; ? = inconclusive; - = not tested or not shown; [ ] = dose if it differs, or a comment. Calls come from the whole dose curve; as a rule, active = well fitted curve in the direction sought with a large enough effect; inconclusive = small, poorly fitted or top-dose-only effect, or another doubt; inactive = no such curve, though single readings can be large; an effect the other way counts as inactive or inconclusive.
SMILES,POLH inh,Pol iota inh,FEN1 inh,Pol kappa inh,POLB inh,TDP1 block
C#CCOCCOCCOCCNc1nc(N2CCN(C(=O)[C@H](CCCCN)n3cc(CN)nn3)CC2)nc(N2CCN(C(=O)[C@H](CCCCN)n3cc([C@@H](N)CC(N)=O)nn3)CC2)n1,0,8.91µM,0,0,-,-
Cc1ccnc(NS(=O)(=O)c2ccc(NC(=O)C3C4C=CC(C4)C3C(=O)O)cc2)n1 (configuration not stated),0,0,0,0,0,50µM
CC(=O)c1cc2ccccc2c2ccccc12,-,0,0,0,-,-
COc1cc(NC(=O)COCc2cc(-c3ccc4c(c3)OCO4)on2)c(OC)cc1Cl,?,0,0,0,0,0
O=C(NCCCc1nc2ccccc2n1Cc1ccc(Cl)cc1Cl)c1ccco1,0,0,0,0,?,0
O=C(O)CCC(=O)Nc1ccc(Cc2ccc(NC(=O)CCC(=O)O)c(O)c2)cc1O,15.8µM,?,0,0,0,-
COc1ccccc1N1CCN(C(=O)c2ccc3nc(-c4ccco4)c(-c4ccco4)nc3c2)CC1,0,?,0,0,28µM,0
CNc1ccc(Br)cc(C(=O)/C=C/c2ccc(OC)cc2)c1=O,?,?,0,0,28µM,0
NC(=O)c1ccc([N+](=O)[O-])cc1SCc1ccccc1,?,?,0,?,39.8µM,0
C(=C1c2ccccc2Oc2ccccc21)c1ccccc1,-,0,0,0,-,-
CC(=O)Nc1cc(C(=O)NCc2ccc(C)cc2)ccc1S(=O)(=O)c1ccc(Cl)cc1,0,0,0,0,0,0
CCOC(=O)C1=C(C)N=c2s/c(=C/c3ccco3)c(=O)n2C1c1cccc(OC)c1 (configuration not stated),?,?,0,0,31.6µM,0
Nc1ccc2c(c1)-c1ccccc1S(=O)(=O)N2,44.7µM,14.1µM,?,?,0,0
CC(=O)c1ccc(N2CCN(C(=O)COc3ccc4c(c3)CCC4)CC2)cc1,56µM,79µM,0,?,10µM,-
Oc1cc2cc(-c3csc(-c4ccc(F)cc4)n3)ccc2[nH]1,-,0,0,0,-,-
CC1CCN(c2c(NCC3CCC(C(=O)NCCc4ccc(Cl)cc4)CC3)c(=O)c2=O)CC1 (configuration not stated),0,0,0,0,?,0
O=Cc1cc2cc3c(cc2nc1Cl)OCCO3,0,0,0,0,0,0
COc1ccccc1N1CCN(C(=O)C(C)CS(=O)(=O)c2ccc3c(c2)NC(=O)CS3)CC1 (configuration not stated),0,0,0,0,8.91µM,0
C#CCOCCOCCOCCNc1nc(N2CCN(C(=O)CCCCCCCCCCNC(=O)Cn3cc(CCCCCN)nn3)CC2)nc(N2CCN(C(=O)CCCCCCCCCCNC(=O)[C@H]([C@@H](C)CC)n3cc(CCCCN=C(N)N)nn3)CC2)n1,79.4µM,?,20µM,0,-,0
COc1ccc(-c2nnc(SCC(=O)Nc3cccc(F)c3)s2)cc1,0,0,0,0,35.5µM,0
COCCn1c(=NC(=O)c2cc(Cl)sc2Cl)sc2cc(S(N)(=O)=O)ccc21,0,0,0,0,0,0
Cc1cc(C)n(CCc2nc(-c3cccs3)cs2)n1,0,0,0,0,0,0
CCCCC(=O)N(Cc1ccc(-c2ccccc2-c2nn[nH]n2)cc1)C(C(=O)O)C(C)C (configuration not stated),-,-,-,0,-,0
Cc1c(C(=O)Nc2ccc(F)cc2)cn2c(nc3ccccc32)c1C#N,0,0,0,0,0,-
COc1c(Cl)cc(Cl)cc1C(=O)Nc1cccc(-c2nc3ccccc3o2)c1C,0,0,0,0,0,0
SMILES,POLH inh,Pol iota inh,FEN1 inh,Pol kappa inh,POLB inh,TDP1 block
CC(=O)Nc1ccc(C2C(C)CCC3C(=O)N4C(CCC(C)[C@@H]4c4ccc(NC(C)=O)cc4)C(=O)N32)cc1 (some centres not stated),-,-,-,-,-,0[21 µM]
CC(C)c1ccc(OCC(=O)Nc2c(Cl)ccc3nsnc23)cc1,0,0,0,0,0,0
CC(C)(C)n1ncc2c(=O)n(Cc3c(Cl)cccc3Cl)cnc21,-,0,0,0,-,-
O=C1NN(c2ccccc2)C(=O)/C1=C\c1ccccc1OCC(=O)N1CCOCC1,0,0,0,0,0,0
COc1ccccc1C1C2=C(N=c3s/c(=C/c4cccc(OCC(=O)O)c4)c(=O)n31)c1ccccc1CC2 (configuration not stated),39.8µM,?,0,0,50.1µM,0
O=C(O)COc1cccc2c1CCC=C2CCO/N=C(\c1ccccc1)c1cccnc1,-,-,-,0,-,0
CC(=O)c1ccc(NC(=O)c2ccc3c(c2)C(=O)N(c2ccccn2)C3=O)cc1,0,0,0,0,0,-
O=C(Cn1c(=O)n(Cc2ccc(F)cc2)c(=O)c2sc3ccccc3c21)Nc1ccc(F)cc1F,0,0,0,0,0,0
COc1cccc(OCc2cc(=O)n3c(-c4ccccc4)csc3n2)c1,0,0,0,0,20µM,0
CCc1ccc2oc(-c3cc(NC(=O)COc4ccc(C)cc4)ccc3O)nc2c1,-,0,0,0,-,-
CCCCNC(=O)COC(=O)c1c2c(nc3ccccc13)/C(=C/c1cccs1)CC2,?,0,0,0,25µM,0
O=C1NC(=S)S/C1=C\c1coc2ccccc2c1=O,0,?,0,0,0,0
CCOC(=O)c1cc(-c2ccc(/C=N\n3cnnc3)o2)ccc1Cl,0,0,0,0,0,0
O=c1c(Cl)c(Cl)cnn1Cc1nnc(-c2ccc(Cl)cc2)o1,50µM,40µM,0,0,40µM,0
CC1(C)CC(=O)C2=C(C1)OC(N)=C(C#N)[C@@H]2c1ccccc1[N+](=O)[O-],0,0,0,0,0,70.8µM
Nc1cc(-c2ccncc2)c[nH]c1=O,?,10µM,0,0,0,0
C/C(=N/NS(=O)(=O)c1ccccc1)c1c[nH]c2ccccc12,0,89.1µM,0,0,0,0
CCOC(=O)C1CCN(C(=O)CCc2nnc3ccc(NCc4ccco4)nn23)CC1,45µM,?,0,0,0,-
Cc1ccccc1OCc1cc(=O)n2c(-c3ccccc3)csc2n1,0,0,0,0,0,0

# From PubChem
